Screening results as filed in PubChem BioAssay.
Hits are enriched below; roughly 2.4% of the tested compounds scored in any of these assays.
CRFR2-BP antag = CRF-BP/CRF-R2 complex antagonism; AID 588475; actives 0.59% (n = 350,000); HEK293 CRF-R2/CRF-BP, CRF-induced calcium fluorescence; inhibition, % at 11.8 µM;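 active = inhibition of the ligand-induced calcium signal above about 50% at the single tested concentration, limit read from the data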
NOD2-RIPK2 inh = blocks binding of human NOD2 to RIPK2. CHO BLA complementation NOD2-RIPK2, CCF4 ratio. inhibition, % at 4.98 µM. actives 0.38% (n = 360,000). AID 624267. O43353; in the data active = inhibition above about 21%
TLR4-MyD88 BLA = TLR4-MyD88 interaction inhibition in cells; actives 0.18% (n = 200,000); inhibition, % at 8.4 µM; HeLa CL3-4 TLR4/MyD88 BLA complementation, FRET ratio; O00206+Q99836; in the data active = inhibition above about 25%
HTR2A ag = agonists of mouse serotonin 5-HT2A receptor (HTR2A); P35363; CHO-K1 mHTR2A beta-arrestin complementation, luminescence; percent of 30 µM serotonin response; activation, % at 7.6 µM; actives 0.66% (n = 360,000); AID 624169;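 active = activation above a run cutoff, the mean activation of all tested compounds plus 3 SD, cut at about 14% in these data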
TLR9-MyD88 block = inhibitors of human TLR9-MyD88 binding. Q9NR96+Q99836. inhibition, % at 4.98 µM. CHO BLA complementation TLR9-MyD88, CCF4 FRET ratio. actives 0.21% (n = 340,000);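 active = inhibition above the mean over all tested compounds plus 3 SD, cut at about 21% in these data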
Target sequence (Q99836 whole entry, looked up): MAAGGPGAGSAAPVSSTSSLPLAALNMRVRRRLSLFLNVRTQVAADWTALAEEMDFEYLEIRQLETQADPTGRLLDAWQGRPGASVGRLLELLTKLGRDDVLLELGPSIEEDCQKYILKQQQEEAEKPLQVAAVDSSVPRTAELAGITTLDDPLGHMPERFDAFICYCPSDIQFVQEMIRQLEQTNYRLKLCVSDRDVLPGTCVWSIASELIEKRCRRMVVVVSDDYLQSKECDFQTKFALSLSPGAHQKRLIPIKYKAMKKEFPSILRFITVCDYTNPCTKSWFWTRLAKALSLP
Target sequence (Q9NR96 whole entry, looked up): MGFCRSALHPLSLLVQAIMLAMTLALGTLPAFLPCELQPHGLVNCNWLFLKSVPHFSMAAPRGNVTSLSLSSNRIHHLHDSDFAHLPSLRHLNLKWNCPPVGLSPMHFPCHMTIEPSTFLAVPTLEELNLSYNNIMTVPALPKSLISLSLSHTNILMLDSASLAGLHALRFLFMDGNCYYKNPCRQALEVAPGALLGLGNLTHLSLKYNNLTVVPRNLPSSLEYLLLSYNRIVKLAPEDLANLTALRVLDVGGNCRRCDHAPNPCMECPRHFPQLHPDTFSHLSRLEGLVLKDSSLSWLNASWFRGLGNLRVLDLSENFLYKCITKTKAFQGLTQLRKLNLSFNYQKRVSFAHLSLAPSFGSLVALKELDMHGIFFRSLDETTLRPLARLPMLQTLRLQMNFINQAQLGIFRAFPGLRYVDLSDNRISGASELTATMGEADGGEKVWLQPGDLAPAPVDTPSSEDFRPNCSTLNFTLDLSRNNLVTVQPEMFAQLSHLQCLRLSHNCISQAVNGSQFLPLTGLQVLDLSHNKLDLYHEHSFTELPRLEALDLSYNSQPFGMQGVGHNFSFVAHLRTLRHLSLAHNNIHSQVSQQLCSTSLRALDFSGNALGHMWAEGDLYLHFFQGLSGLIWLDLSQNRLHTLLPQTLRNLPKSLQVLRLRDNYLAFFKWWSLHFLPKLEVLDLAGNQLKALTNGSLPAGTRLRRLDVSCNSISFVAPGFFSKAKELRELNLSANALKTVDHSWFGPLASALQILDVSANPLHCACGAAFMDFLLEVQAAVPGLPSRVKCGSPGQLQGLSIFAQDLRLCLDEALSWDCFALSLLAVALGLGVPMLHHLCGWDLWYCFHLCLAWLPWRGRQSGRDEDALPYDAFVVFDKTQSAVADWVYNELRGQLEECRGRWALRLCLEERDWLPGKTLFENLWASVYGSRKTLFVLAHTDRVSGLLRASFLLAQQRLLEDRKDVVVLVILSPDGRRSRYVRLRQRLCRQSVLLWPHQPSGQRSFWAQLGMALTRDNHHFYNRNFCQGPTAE
ABHD5-PLIN5 inh = ABHD5-PLIN5 protein interaction inhibition; Q00G26+Q8WTS1; Split G. princeps luciferase complementation, luminescence, 4 h; inhibition, % at 4 µM; actives 0.78% (n = 360,000); AID 602281;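 active = inhibition above the mean inhibition across every tested compound plus 3 SD, cut at about 22% in these data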
Of the large screens only hits and unclear results are named; the others gave an inactive call.

NC(=O)c1ccc(NCC2COc3ccccc3O2)c([N+](=O)[O-])c1 (stereo not drawn)	CRFR2-BP antag 91.7
CC(C)(C)NC(=O)C[C@H]1C[C@H](C(=O)N2CCOCC2)[C@@]2(CCC3CCCC3)c3[nH]c4cc(-c5ccco5)ccc4c3CCN2C1=O	ABHD5-PLIN5 inh 31.9 (no result: TLR4-MyD88 BLA)
CCOc1ccc(C(=O)Nc2cnn(Cc3ccc(Cl)c(Cl)c3)c2)cc1	CRFR2-BP antag 73
CCOC(=O)c1ccc(NC(=O)c2ccccc2[N+](=O)[O-])cc1	none
CCOc1nc(C)ccc1-c1noc(-c2ccccn2)n1	CRFR2-BP antag 111
CCn1nc([N+](=O)[O-])c(C(C#N)c2nc3cc(C(F)(F)F)ccc3s2)c(Cl)c1=O (stereo not drawn)	CRFR2-BP antag 68
COC(=O)Cn1c(=O)c2c(nc3n2CC(C)CN3CCc2ccccc2)n(C)c1=O (stereo not drawn)	none (no result: TLR4-MyD88 BLA)
Cc1cccc(N2CCN(S(=O)(=O)c3ccc4c(c3)CCN4C(=O)CCC(=O)O)CC2)c1C	HTR2A ag 17.7
NC(=O)COC(=O)c1ccc(-c2ccccc2)cc1	none
Cc1ccc(CN2C(=O)C[C@@H](NC(=O)OCC3c4ccccc4-c4ccccc43)C/C=C\C2c2ccc(C)cc2)cc1 (stereo partly drawn)	none (no result: TLR4-MyD88 BLA)
COc1cccc(Oc2ccc(OC)cc2C(=O)O)c1	CRFR2-BP antag 74.1 (no result: TLR4-MyD88 BLA)
CCC(=O)N1CCCC(C(=O)NS(=O)(=O)c2cc(C)c(Cl)cc2C)CC1 (stereo not drawn)	none (no result: CRFR2-BP antag, TLR4-MyD88 BLA, TLR9-MyD88 block)
O=C(c1cc2ccccc2o1)N1CCN(Cc2nc3ccccc3s2)CC1	none (no result: TLR4-MyD88 BLA)
Cc1ccc(Sc2c(C=O)c3ccccc3n2C)cc1	CRFR2-BP antag 58.0
Cc1cccc(-n2c(SCC(=O)N3CC(=O)Nc4ccccc43)nc3ccccc3c2=O)c1C	CRFR2-BP antag 55
O=C(/C=C/[C@H]1O[C@@H](n2cnc3c(NC(=O)c4ccccc4)ncnc32)[C@H](O)[C@@H]1O)NCC1CCCO1 (stereo partly drawn)	none (no result: CRFR2-BP antag, TLR4-MyD88 BLA, TLR9-MyD88 block)
CN1c2ccccc2C(O)=C(C(=S)Nc2ccc(Cl)cc2)S1(=O)=O	CRFR2-BP antag 59.0
COc1ccccc1OCCn1nc2ccccc2c1OC	none (no result: CRFR2-BP antag, TLR4-MyD88 BLA, TLR9-MyD88 block)
Fc1ccc(C2c3cccn3CCN2C(=S)Nc2cccc(F)c2)cc1 (stereo not drawn)	CRFR2-BP antag 53
Cc1ccc(CNC(=O)CCC(=O)c2cccs2)cc1	CRFR2-BP antag 59.0
COc1cc(/C=C(\C#N)c2nc3ccc(C)cc3[nH]2)c([N+](=O)[O-])cc1OC	none
O=[N+]([O-])c1cccc(COc2ccc(CN3CCOCC3)cc2)c1	CRFR2-BP antag 81.7 (no result: TLR4-MyD88 BLA)
O=C(O)C1C2C=CC(O2)C1C(=O)Nc1ccccc1C(F)(F)F (stereo not drawn)	CRFR2-BP antag 58
O=C(C[C@H]1C(=O)N(CCc2ccccc2)C[C@@H]1c1ccccc1)Nc1ccccc1	none (no result: TLR4-MyD88 BLA)
O=C1Nc2ccccc2CN2C(=O)c3cc(Cl)ccc3NC(=O)C12 (stereo not drawn)	none (no result: CRFR2-BP antag, TLR4-MyD88 BLA, TLR9-MyD88 block)
O=C(CN1CCCN(S(=O)(=O)c2ccc(Br)s2)CC1)Nc1ccc(Cl)cc1	ABHD5-PLIN5 inh 50
CN(Cc1cccc(Cl)c1)C(=O)C1CCC(=O)N(C2CC2)C1 (stereo not drawn)	CRFR2-BP antag 80.6 (no result: TLR4-MyD88 BLA)
CC(C)CN1C(=O)CN(S(C)(=O)=O)CC1(C)C(=O)Nc1ccc2c(c1)OCCO2 (stereo not drawn)	none (no result: CRFR2-BP antag, TLR4-MyD88 BLA, TLR9-MyD88 block)
CC(C)c1ccc(-n2c(-c3ccccc3)c[n+]3c2CCc2ccccc2-3)cc1	none
O=C(O)c1cc(Nc2cc(Cl)c3nonc3c2[N+](=O)[O-])ccc1O	ABHD5-PLIN5 inh 22.9 (no result: TLR4-MyD88 BLA)
Cc1cc(S(=O)(=O)NC2CCCCC2)ccc1OCC(=O)NCC1CCCO1 (stereo not drawn)	CRFR2-BP antag 57
CC1(c2nnnn2Cc2ccccc2)CCC(=O)N1Cc1cccnc1 (stereo not drawn)	none (no result: CRFR2-BP antag, TLR4-MyD88 BLA, TLR9-MyD88 block)
CCCCn1nnnc1C(c1ccccc1)N1CCN(c2ccc(C(F)(F)F)cc2[N+](=O)[O-])CC1 (stereo not drawn)	none (no result: CRFR2-BP antag, TLR4-MyD88 BLA, TLR9-MyD88 block)
CC(=O)NC(Cc1ccc(C(C)C)cc1)C(=O)NC1CCN(C(=O)c2cccc(C)c2)CC1 (stereo not drawn)	CRFR2-BP antag 53
COc1cccc(S(=O)(=O)N2C[C@H](O)COC[C@H]3O[C@@H](CC(=O)N4CCN(C)CC4)CC[C@@H]32)c1	none (no result: CRFR2-BP antag, TLR4-MyD88 BLA, TLR9-MyD88 block)
CCS(=O)(=O)N1Cc2cc(C(=O)N(C)C)nc(-c3cccc(-c4ccc(F)cc4)c3)c2[C@H]1CCO	none (no result: CRFR2-BP antag, TLR4-MyD88 BLA, TLR9-MyD88 block)
Cc1cccc(NC(=O)CCS(=O)(=O)c2ccc3nc(C)sc3c2)c1	none (no result: CRFR2-BP antag, TLR4-MyD88 BLA, TLR9-MyD88 block)
COc1ccc(OCC(=O)N2CCN(c3nnc(-c4ccc(C)cc4)c4ccccc34)CC2)cc1	none (no result: TLR4-MyD88 BLA)
O=C1C(=Cc2ccncc2)CCCc2ccccc21	CRFR2-BP antag 69.5 (no result: TLR4-MyD88 BLA)
CN(c1ccccc1)S(=O)(=O)c1ccc(NC(=O)c2ccccc2)cc1	none
CC(=O)Nc1ccc(C=CC=Cc2cccc([N+](=O)[O-])c2)cc1	ABHD5-PLIN5 inh 22.1 (no result: TLR4-MyD88 BLA)
COC(=O)C1=C(C)N(c2ccc(OC)cc2)C(C)=C(C(=O)OC)C1c1ccccc1	CRFR2-BP antag 51.8 (no result: TLR4-MyD88 BLA)
COc1cc(CNc2ncnc3c2ncn3[C@H]2CN(CCN3CCOCC3)C[C@@H](CO)O2)cc(OC)c1OC	none (no result: CRFR2-BP antag, TLR4-MyD88 BLA, TLR9-MyD88 block)
COc1cc(O)c2c(c1)COC2=O	CRFR2-BP antag 60.0
COc1ccc(Cl)cc1CNC[C@H]1O[C@@H](n2cnc3c(=O)[nH]c(N)nc32)[C@H](O)[C@@H]1O	none (no result: CRFR2-BP antag, TLR4-MyD88 BLA, TLR9-MyD88 block)
O=C(NC(=S)Nc1c(Cl)ccc2nsnc12)c1ccccc1F	CRFR2-BP antag 58.5 (no result: TLR4-MyD88 BLA)
CC1CCCCC1NC(=O)CCCCCn1c(=S)[nH]c2ccsc2c1=O (stereo not drawn)	CRFR2-BP antag 93 (no result: TLR4-MyD88 BLA)
COc1cc(Cn2c3ccc(NC(=S)NCc4ccc(C)cc4)cc3c(=O)n2C)ccc1F	none (no result: CRFR2-BP antag, TLR4-MyD88 BLA, TLR9-MyD88 block)
CS(=O)(=O)Nc1cccc(NC(=O)C2Cc3c(-c4ccccc4)ccnc3O2)c1 (stereo not drawn)	none (no result: CRFR2-BP antag, TLR4-MyD88 BLA, TLR9-MyD88 block)
COc1cccc(-c2cc(C(=O)O)c3cc4ccccc4cc3n2)c1OC	none (no result: TLR4-MyD88 BLA)
O=C(COc1cccc2c1CCN(Cc1ccc(Br)cc1)C2=O)NCc1ccco1	CRFR2-BP antag 63.5
COC[C@H]1CCCN1c1ccc2c(c1)O[C@H](COCc1ccccc1)CN([C@H](C)c1ccccc1)S2(=O)=O	none (no result: CRFR2-BP antag, TLR4-MyD88 BLA, TLR9-MyD88 block)
Cc1ccc(Cl)cc1N1CCN(C(=O)Cc2c(C(=O)O)[nH]c3ccccc23)CC1	CRFR2-BP antag 58
Cc1ccc(NC(=O)COC(=O)CCC(=O)c2cccs2)c(Br)c1	CRFR2-BP antag 59.1 (no result: TLR4-MyD88 BLA)
